# FBPA Giardia inh: inhibitors of Giardia lamblia fructose-1,6-bisphosphate aldolase. purified Giardia FBPA. AID 2451. A8B2U2. 290,000 tested, 0.71% active. Potency, µM (doses to about 59.6 µM), without a hit: at the top dose activity, negative = inhibition, hits mostly inhibitors; also: potency is read from the fitted curve at half-maximal effect; % is scaled to controls: 0 for no effect and ±100 for the full control effect; nearly all actives have a fitted effect of over 55% in size
# Target sequence (A8B2U2 whole entry, looked up): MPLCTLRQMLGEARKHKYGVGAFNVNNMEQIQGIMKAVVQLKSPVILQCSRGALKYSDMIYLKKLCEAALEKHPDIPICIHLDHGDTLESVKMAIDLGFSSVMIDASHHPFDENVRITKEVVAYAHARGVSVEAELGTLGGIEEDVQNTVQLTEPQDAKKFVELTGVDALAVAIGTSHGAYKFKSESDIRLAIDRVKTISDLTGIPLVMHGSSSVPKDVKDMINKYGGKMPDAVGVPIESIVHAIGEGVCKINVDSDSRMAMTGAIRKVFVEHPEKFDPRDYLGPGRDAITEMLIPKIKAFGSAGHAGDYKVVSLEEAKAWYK
#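 Giardia FBPA (40 nM reagent) was preincubated 10 min at RT with compound (up to 57.5 uM final), then substrate plus GAPDH/TPI/NAD/arsenate coupling system with diaphorase/resazurin was added; resorufin fluorescence (525/598 nm) was read after 20 min.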
# LASV entry inh: Lassa virus entry inhibition | AID 540256 | Lassa virus pseudotype entry inhibition, cell reporter | 300,000 tested, 1.2% active | Potency, µM (top dose mostly 37.9 µM), for inactives: at the top dose activity change, negative = inhibition, actives largely listed as inhibitors; calls by dose curve; tested in HEK293 cells; also: potency is read from the fitted curve at half-maximal effect; % is scaled to controls: 0 for no effect and ±100 for the full control effect; nearly all actives have a fitted effect of over 50% in size
# Marburg entry inh: Marburg virus entry inhibition | Marburg virus pseudotyped entry inhibition, cell reporter | Potency, µM (titrated, usually from 37.8 µM), inactives show top-dose activity change, negative = inhibition, usual class: inhibitors | 300,000 tested, 1.8% active; calls by dose curve; tested in HEK293 cells; also: potency is read from the fitted curve at half-maximal effect; % is scaled to controls: 0 for no effect and ±100 for the full control effect
# HCV inh: inhibitors of hepatitis C virus infection; Huh7.5.1 HCVcc-Cre infection, luciferase reporter, 44 h; 340,000 tested, 3.4% active; Potency, µM (top dose mostly 41.8 µM), without a hit: top-dose activity change, negative = inhibition, most hits filed as inhibitors; also: potency is read from the fitted curve at half-maximal effect; % is scaled to controls: 0 for no effect and ±100 for the full control effect
#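 1,000 cells/well; 4 h culture; + compound; + HCVcc-Cre (~0.5 moi); 44 h; luciferase substrate, RT 15 min; read 15 sec.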
# FMDV inh: antivirals against foot and mouth disease virus. FMDV antiviral cell-based qHTS. 410,000 tested, 1.2% active. Potency, µM (series often up to 57.9 µM), for the others: at the highest dose activity change, negative = inhibition, usual class: inhibitors; calls by dose curve; tested in HEK293T cells; also: read-out not given here; potency is read from the fitted curve at half-maximal effect; % is scaled to controls: 0 for no effect and ±100 for the full control effect; nearly all actives have a fitted effect of over 45% in size
# HCMV antiviral: human cytomegalovirus inhibition; 410,000 tested, 4.5% active; HFF cells, HCMV-luciferase reporter, 72 h; stronger effect = lower value; AID 1259415; activity change, negative = inhibition, % at 57.5 µM; in the data active = activity change below about -60%; inconclusive = no clear call, values can overlap the other calls; inactive = above about -39%; also: % is scaled to controls: 0 for no effect and ±100 for the full control effect
#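 Human foreskin fibroblasts infected with luciferase-reporter HCMV at MOI 1 PFU/cell, compounds at two doses. Luciferase measured 72 h post infection; normalized to buffer-only basal and Salinomycin (10uM) controls.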
# HCV confirm: HCV inhibition, cherry-pick confirmation; shares compounds with HCV inh; HCVcc-Cre infectious virus cell assay, luciferase, inhibition; Potency, µM (titrated, usually from 41.8 µM), for inactives: at the highest dose activity, negative = inhibition, actives largely listed as inhibitors; 640 tested, 78% active; also: potency is read from the fitted curve at half-maximal effect; nearly all actives have a fitted effect of over 80% in size
# HCV cytotox: toxic to HCV host cells, flagging false HCV inhibitors. shares compounds with HCV inh. HCV host cell line cytotoxicity counterscreen. Potency, µM (titrated, usually from 41.8 µM), for the others: top-dose activity change, negative = cytotoxicity, actives largely listed as inhibitors. 640 tested, 22% active;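 also: potency is read from the fitted curve at half-maximal effect; 44 h compound exposure; % is scaled to controls: 0 for no effect and ±100 for the full control effect; nearly all actives have a fitted effect of over 55% in size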
# Numbers without * were called inactive; u = inconclusive; x = no result given; [ ] = another dose, or the depositor's remark. Sampled rows, rich in hits. Any-hit rate of the full collection: about 8.3%. Unless noted, calls follow the shape of the dose curve; as a rule, active = well fitted curve in the direction sought with a large enough effect; inconclusive = small, poorly fitted or top-dose-only effect, or another doubt; inactive = no such curve, though single readings can be large; an effect the other way counts as inactive or inconclusive.
SMILES,FBPA Giardia inh,LASV entry inh,Marburg entry inh,HCV inh,FMDV inh,HCMV antiviral,HCV confirm,HCV cytotox
CCC1CCCCN1C(=O)c1cc(COc2ccc3ncccc3c2)on1 (centres undefined),-3%,u,u,3.2µM*,u,-91*,1.8µM*,3.1µM*
Cc1cc(C)nc(Nc2cccc(C(F)(F)F)c2)n1,-24%,x,x,0%,-3%,u,x,x
COCCCNC(=O)c1oc2c(c1C)-c1nn(Cc3cccc(Cl)c3)cc1CC2,x,-6%[46.1 µM],x,x,-21%,-3,x,x
C=C(C)Cc1c(C)c(C#N)c2nc3ccccc3n2c1N1CCCCC1,4%,4%,-17%,u,-13%,u,14µM*,43%
O=C(Nc1ccc(CN2CCS(=O)(=O)CC2)cc1)c1ccc(C(F)(F)F)cc1,-2%,-29%,u,5.6µM*,u,-61*,5µM*,13µM*
CC1CN(C(=O)COC(=O)c2ccc(Cl)c(S(=O)(=O)N3CCCCC3)c2)CC(C)O1 (centres undefined),4%,13%[46.1 µM],-19%,-28%,-8%,-5,x,x
Cc1cc(C)c2cc(C(=O)N3CCc4ccccc4C3)[nH]c2c1,-8%,-21%,-21%,u,31%,-24,u,-33%
O=C(C1CCC(=O)N(C2CCCC2)C1)N1CCN(c2ccc(Cl)cc2)CC1 (centres undefined),-11%,x,x,-12%,-28%,-15,x,x
CC(C)Cc1nn2c(=O)cc(COC(=O)c3ccccc3NC(=O)c3ccccc3)nc2s1,x,26%[46.1 µM],x,x,15%,-11,x,x
CCC(=O)Nc1cccc(-c2cnc3ccccc3n2)c1,-1%,u,u,u,27%,61,x,x
Cc1ccc2nc(NC(=O)CSc3cc(C)[nH]c(=O)n3)sc2c1,x,19%[46.1 µM],x,x,36%,36,x,x
COc1ccc(NS(=O)(=O)c2cc(NC(=O)Cc3n[nH]c(=O)c4ccccc34)ccc2OC)cc1,x,-6%,24%,u,22%,0,x,x
NC(=O)NC(=O)COC(=O)c1ccc2noc(-c3ccccc3)c2c1,0%,-2%[46.1 µM],-8%[46.1 µM],-11%,16%,55,x,x
CCCNC(=O)Cn1cccc1C(=O)c1ccccc1,8%,28%,10%,18%,6%,-21,x,x
COc1ccc(/C=C/C(=O)Nc2cccc(S(=O)(=O)NC3=NCCCCC3)c2)cc1OC,x,x,x,6.3µM*,40µM*,-16,20µM*,u
Fc1ccccc1CNC1CN2CCC1CC2 (centres undefined),-8%,x,1%[46.1 µM],16%,2%,-28,x,x
CCc1nn2cc(C(=O)c3ccccc3O)cnc2c1-c1ccc(F)cc1,4%,-13%,-31%,u,0%,27,11µM*,-10%
CN(C)S(=O)(=O)c1cc(NC(=O)CSc2cccc[n+]2[O-])ccc1Cl,x,x,x,12%,-5%,1,x,x
CC1CN(C)C(C)CC1OC(=O)C(c1ccccc1)c1ccccc1 (centres undefined),x,x,x,u,-17%,-6,25µM*,-22%
CCN1/C(=C/c2ccc3cc(C)cc(C)c3[n+]2CC)Sc2cc(C)ccc21,-1%,x,x,7.1µM*,u,-100*,7.9µM*,7.9µM*
COc1ccc(S(=O)(=O)N(C)C)cc1NC(=O)C1CCN(c2ncnc3sc(C)c(C)c23)CC1,x,x,x,8.9µM*,u,u,8.9µM*,u
CCOC(=O)c1cc2c(ccc3nc(C)c(C)c32)[nH]c1C,3%,x,x,3.2µM*,2%,-17,13µM*,20%
FCCCOc1ccc(-c2nccc(-c3ccc(F)cc3)n2)cc1,-1%,4%,0%[46.1 µM],u,-13%,1,u,15%
Cc1[nH]c2ccccc2c1/C=N/NC(=O)c1cccc(Br)c1,7%,-19%[46.1 µM],3%[46.1 µM],-23%,0%,x,x,x
Cn1c(=O)c2c(nc(SCC(=O)NCc3ccc4c(c3)OCO4)n2Cc2ccc(Cl)cc2)n(C)c1=O,3%,1%,11%,2.5µM*,-5%,-22,3.5µM*,20%
SMILES,FBPA Giardia inh,LASV entry inh,Marburg entry inh,HCV inh,FMDV inh,HCMV antiviral,HCV confirm,HCV cytotox
COc1ccccc1CNC(=O)CN1C(=O)CSc2ccc(S(=O)(=O)N3CCCCC3)cc21,x,12%[46.1 µM],x,x,12%,-20,x,x
COc1ccc(C(=O)Nc2nc(-c3cccs3)cs2)cc1,3%,u,u,u,0%,-22,22µM*,0.0025µM*
CC1(C)c2ccccc2C(=O)c2ccccc21,x,u,-6%,0%,0%,-27,x,x
COc1ccccc1NC(=O)c1ccc(CN(c2cc(Cl)ccc2C)S(=O)(=O)c2ccccc2)cc1,4%,5%,u,17%,-16%,-20,x,x
N=c1scc(-c2ccccc2)n1/N=C/c1ccco1,-16%,-19%,u,u,33%,8,25µM*,-30%
Cc1[nH]n(-c2ccccc2)c(=O)c1/C=N/NC(=O)COc1ccccc1[N+](=O)[O-],u,u,u,u,-1%,-16,x,x
COC(=O)NC(/C=C/c1ccccc1)C(C(C)=O)C(=O)OC (centres undefined),-2%,x,u,x,x,x,x,x
Cc1ccc2c(c1)COc1c3ccc(C(=O)NCC4CC4)cc3nn1-2,7%,x,x,u,7%,34,x,x
O=C(NC[C@@H]1CCCN2CCCC[C@H]12)c1cnn(-c2nccc(-c3cc4ccccc4o3)n2)c1C1CC1,x,x,x,x,-7%,x,x,x
Cc1cc(SCC(=O)N/N=C/c2ccccc2C(=O)O)c(C)cc1Br,19%,-9%[46.1 µM],1%[46.1 µM],-12%,-5%,-18,x,x
COCC(=O)Nc1cc(C(=O)N2CCCC(C(N)=O)C2)cc2nc(-c3ccccc3)n(C)c12 (centres undefined),x,x,x,x,-6%,x,x,x
Cc1ccc(NC(=O)CCC2CC(C)(C)OC2=O)cc1 (centres undefined),0%,0%[46.1 µM],14%,4µM*,-1%,0,1%,-2%
CC(=O)N1CN(C2CCCC2)Cc2c1sc1c2CCCC1,5%,0%,-22%,-14%,57%,14,x,x
CCc1ccc(/C=N/NC(=O)c2cc(-c3ccccc3OC)nc3ccccc23)s1,-7%,u,u,-22%,-10%,44,x,x
CCN1/C(=C\C(=S)Nc2ccccc2)Sc2ccccc21,-9%,u,u,6.3µM*,-5%,-61*,14µM*,u
Cc1cc(C)cc(NC(=O)c2nnn(Cc3cc(C)ccc3C)c2N)c1,-5%,x,x,u,u,x,11µM*,23%
Cc1cc(C)cc(N=c2c([N+](=O)[O-])nn(-c3ccc(Cl)cc3)n2O)c1,-6%,-21%,-25%,u,1%,23,16µM*,22%

# From PubChem
